# Screening data (PubChem BioAssay)
# SW480 rereplic = A quantitative high throughput screen for small molecules that induce DNA re-replication in SW480 colon adenocarcinoma cells; SW480 DNA re-replication, Hoechst DNA content imaging, 48 h; Potency, µM (titrated, usually from 46.1 µM), for inactives: top-dose re-replication activation, usual class: activators; hit rate 1.8% among 340,000; further: potency means the concentration at half of the fitted maximal effect; % of control where 0% means no effect; nearly all actives have a fitted effect of over 55% in size
#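 Cells (250 per well) received 23 nL compound or DMSO by pin tool and were kept 48 hr at 37 C, 5% CO2. Nuclei were then stained with Hoechst for 40 min and scanned for DNA content.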
# IL-1B inflam inh = qHTS for Inhibitors of Inflammasome Signaling: IL-1-beta AlphaLISA Primary Screen. THP-1 LPS/ATP IL-1B secretion, AlphaLISA, 16 h; active compounds read low. hit rate 4.7% among 360,000. AID 743279, 2014. activity change, % at 57.5 µM; in the data active means activity change below about -50%; inconclusive means mostly about -30% to -49%; further: on the % scale 0 is the no-effect control and ±100 the full control effect
#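 Secreted IL-1B measured by AlphaLISA bead assay after 16 h compound exposure of THP-1 cells; compounds (final up to 57.5 uM) added 1 h before LPS (250 ng/mL) and ATP (1.25 mM) stimulation; lower signal means less secretion.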
# Vif-A3G inh = qHTS for Inhibitors of Vif-A3G Interactions: qHTS | HeLa A3G-eYFP + Vif (tagged APOBEC3G with the HIV-1 protein that degrades it), YFP fluorescence, overnight | hit rate 0.076% among 410,000 | Potency, µM (series often up to 46.1 µM), for the others: at the highest dose activity, negative = active, most hits filed as inhibitors; further: potency means the concentration at half of the fitted maximal effect; on the % scale 0 is the no-effect control and ±100 the full control effect; nearly all actives have a fitted effect of over 60% in size
# Target sequence (Q9HC16 whole entry, looked up): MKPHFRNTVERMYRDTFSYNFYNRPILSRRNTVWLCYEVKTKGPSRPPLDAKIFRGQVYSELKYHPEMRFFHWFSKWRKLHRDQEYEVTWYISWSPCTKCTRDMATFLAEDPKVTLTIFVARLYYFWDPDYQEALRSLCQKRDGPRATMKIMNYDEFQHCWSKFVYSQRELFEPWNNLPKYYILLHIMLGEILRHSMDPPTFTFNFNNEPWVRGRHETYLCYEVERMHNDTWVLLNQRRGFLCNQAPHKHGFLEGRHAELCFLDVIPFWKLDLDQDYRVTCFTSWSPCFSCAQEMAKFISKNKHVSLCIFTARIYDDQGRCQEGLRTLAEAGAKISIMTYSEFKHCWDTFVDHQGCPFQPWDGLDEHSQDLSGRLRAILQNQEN
#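 HeLa cells stably expressing Vif and C-terminally eYFP-tagged A3G, seeded overnight at 37 deg C, then exposed to compound by pintool overnight at 37 deg C. Rise in yellow fluorescence (Ex 488/Em 500-530, Acumen) marks blocked Vif-driven A3G degradation.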
# MCF10A rerep = A quantitative high throughput screen for small molecules that induce DNA re-replication in MCF 10a normal breast cells; Potency, µM (series often up to 46.1 µM), for inactives: at the top dose activity, positive = re-replication, most hits filed as activators; MCF 10A DNA re-replication, Hoechst nuclear intensity, 48 h; hit rate 2.9% among 350,000; AID 624296, 2012; further: potency means the concentration at half of the fitted maximal effect; % of control where 0% means no effect; nearly all actives have a fitted effect of over 50% in size
# Vif-A3F inh = qHTS for Inhibitors of Vif-A3F Interactions: qHTS; HeLa A3F-eYFP + Vif (tagged APOBEC3F with the HIV-1 protein that degrades it), YFP fluorescence increase; Potency, µM (titrated, usually from 46.1 µM), for inactives: top-dose activity, negative = active; hit rate 0.2% among 390,000; AID 602313, 2012; further: potency means the concentration at half of the fitted maximal effect; % of control where 0% means no effect; nearly all actives have a fitted effect of over 65% in size
#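 HeLa cells stably expressing Vif plus C-terminally eYFP-tagged A3F were seeded, incubated overnight at 37 deg C, dosed with compound, incubated overnight again at 37 deg C. Yellow fluorescence (Ex 488/Em 500-530) reported blocked Vif-mediated A3F-eYFP degradation.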
# Giardia killer = Small Molecules that selectively kill Giardia lamblia: qHTS; activity change, % at 7.66 µM, hits read low; hit rate 0.15% among 340,000; Giardia lamblia trophozoite viability; AID 540267, 2011; in the data active means activity change below about -80%; inconclusive means between about -30% and that limit;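 further: parasites exposed to compound for two days anaerobically before the ATP read; on the % scale 0 is the no-effect control and ±100 the full control effect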
#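 Trophozoite viability was measured as ATP-dependent luminescence, read 15-30 min after reagent addition. Before that, parasites at 100 cells/well were exposed to compounds for 48 h, anaerobically, at 37 deg C.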
# * hit, by the source's call; ? = inconclusive; / = not tested or not shown; [ ] = remark or other dose. Rows were chosen to be rich in hits. Some 6.9% of all compounds tested hit in one or more screens of this group. Unless noted, the call rests on the fitted dose curve; in most records, active means well fitted curve in the direction sought with a large enough effect; inconclusive means small, poorly fitted or top-dose-only effect, or another doubt; inactive means no such curve, though single readings can be large; an effect the other way counts as inactive or inconclusive.
SMILES,SW480 rereplic,IL-1B inflam inh,Vif-A3G inh,MCF10A rerep,Vif-A3F inh,Giardia killer
CCN(CC)C(=O)CNC(=O)c1nn(-c2ccc(OC)c(Cl)c2)c(=O)c2ccccc12,-4.1%,22.5,0.9%,0.1%,-6.5%,1.0
Cc1c(O)ccc2cc(S(=O)(=O)c3ccccc3)c(=O)oc12,1.84µM*,44.1,-5.0%,4.11µM*,-9.7%,-1.7
COc1cc2c(cc1OC)n(CC(=O)c1ccc(F)cc1)c(=O)n1nc(CCn3nc(C)cc3C)nc21,/,/,5.0%,/,-6.4%,/
CCN(Cc1nc2cc(Cl)ccc2c(=O)[nH]1)C(=O)COc1ccccc1Cc1ccccc1,-4.9%,-1.1,-8.7%,?,1.7%,-16.0
COC(=O)C1=C(C)N(CCc2ccccc2)C(=O)C1(NS(=O)(=O)c1ccc(NC(C)=O)cc1)C(F)(F)F (configuration not stated),3.26µM*,-0.9,-0.1%,14.6µM*,0.5%,-4.4
O=C(Nn1c(COc2ccccc2)nc2ccccc2c1=O)C(Cl)(Cl)Cl,18.4µM*,-3.7,-9.5%,?,2.9%,-19.5
Cc1cc2c(cc1C)N(C(=O)CCl)CCN2C(=O)CCl,3.66µM*,-99.6*,-9.8%,4.61µM*,2.3%,5.0
CCOc1ccc(NC(=S)NNC(=S)Nc2cccc(C(F)(F)F)c2)cc1,24.8%,-8.1,-2.8%,?,-7.9%,0.1
CS(=O)(=O)N1CCN(Cc2cc3nc(-c4cccc5[nH]ncc45)nc(N4CCOCC4)c3s2)CC1,/,/,-20.9%[92.2 µM],/,/,/
Cc1cccn2c(=O)c3cc(S(=O)(=O)c4ccc(Br)cc4)c(=N)n(C4CCCCC4)c3nc12,?,38.8,-1.3%,12.3%,-6.0%,1.2
CCOc1ccc2oc(C(=O)Nc3ccc(N4CCOCC4)cc3)c(C)c2c1,-1.7%,29.6,0.8%,11.2%,-8.6%,7.6
Nc1ccccc1N1C(=O)c2cccc3cccc(c23)C1=O,18.4µM*,0.0,-5.2%,8.2µM*,3.1%,15.6
COc1cccc(OCCn2c(-c3ccc(Cl)cc3)nc3ccccc3c2=O)c1,/,/,1.0%,/,-11.6%,/
CCOC(=O)c1cc2c(=O)n3cccc(C)c3nc2n(CC2CCCO2)c1=NC(C)=O (configuration not stated),-2.6%,3.4,3.8%,?,0.6%,13.1
CCN1CCCC1CNC(=O)c1cc2c(-c3ccc(Cl)cc3)nn(C)c2s1 (configuration not stated),20.6µM*,-84.8*,0.0%,?,?,37.0
O=C(c1ccc(F)cc1)n1nc(-c2cccnc2)nc1NCc1ccc(F)cc1,/,/,3.1%,/,2.4%,/
C=C[C@@H]1c2cc(C)ccc2N(S(=O)(=O)c2ccc(C)cc2)[C@H](c2ccc(C(C)(F)F)cc2)C1(C#N)C#N,/,/,-2.1%,/,/,/
Cc1ccc(C(=O)c2cn(CC(=O)NCc3ccccc3)c3nc(C)ccc3c2=O)cc1,/,/,0.2%,/,-29.6%,/
CN1CC(c2ccc(Cl)c(Cl)c2)[C@@]2(COc3ccccc3C2=O)[C@@]12C(=O)Nc1ccccc12 (some centres not stated),?,-12.3,0.6%,16.4µM*,-15.9%,-10.6
CCOC(=O)c1c(C)oc2c1c(C(c1cccnc1)N1CCCCC1)c(O)c1ccccc12 (configuration not stated),-4.5%,33.3,-0.1%,?,2.1%,0.8
O=C1C=CC(=C(c2ccc(O)cc2)c2ccc(O)cc2)C=C1,?,-100.0*,?,6.51µM*,2.2%,-12.0
Cc1ccc(CCNC(=O)CNC(=S)N(Cc2ccccc2)Cc2cccnc2)cc1,-8.8%,-60.6*,0.7%,13.2%,-12.6%,-9.9
O=C(NNC(=O)c1cccc2ccccc12)c1ccccc1O,7.31µM*,83.1,-0.7%,-41.1%,-2.7%,-1.1
O=C(NC(=S)Nc1ccccc1O)c1ccc(Cl)cc1Cl,1.6%,-78.4*,-3.6%,?,-11.6%,-17.1
CC(=O)c1sc(Nc2nc3ccc(F)cc3s2)nc1C,9.2µM*,21.6,-21.5%,?,7.5%,-6.9
SMILES,SW480 rereplic,IL-1B inflam inh,Vif-A3G inh,MCF10A rerep,Vif-A3F inh,Giardia killer
O=C(CCN1CCC(c2ccccc2)C1)c1ccc2c(c1)OCCO2 (configuration not stated),?,-14.3,-12.9%,13.3µM*,4.8%,2.8
CCOC(=O)N1CCN(S(=O)(=O)c2ccc(F)c(C(=O)Nc3ccc(C)c(Cl)c3)c2)CC1,18.6%,-69.7*,-3.2%,?,-16.5%,-10.1
Cc1cccc(NC(=O)CN2C(=O)S/C(=C\c3ccc(-c4cccc(C(=O)O)c4C)o3)C2=O)c1,?,20.2,-3.3%,23.1µM*,10.5%,-0.2
CCN(CC(=O)Nc1ccccc1C(F)(F)F)C(=O)c1cc(-c2ccccc2)nn1-c1ccccc1,-10.4%,4.7,1.0%,10.3µM*,1.5%,22.7
NC(CO)(CO)CO,1.2%,/,/,4.1%,/,/
Oc1ccc(-c2csc(-c3c[nH]c4ccccc34)n2)c(O)c1,7.3%,-17.0,?,?,-10.2%,-5.8
O=C(CCN1CCCC1Cc1ccccc1)c1ccc2c(c1)OCCO2 (configuration not stated),?,-100.7*,-25.8%,25.4%,3.8%,4.2
O=C(CSc1nc2ccsc2c(=O)n1-c1ccc(Br)cc1)NCc1ccccc1,/,/,-18.0%,/,-5.6%,4.5
CC(=O)NC(=S)NNC(=O)CCc1ccccc1,-14.9%,-7.0,-5.7%,-13.8%,0.5%,-0.2
Cc1cccc(NC(=O)C2CCC(CNS(=O)(=O)c3ccc(Br)s3)CC2)c1 (configuration not stated),/,/,4.2%,/,?,/
CCc1ccc(OCCNC(=O)c2ccccc2SCc2ccccc2)cc1,8.0%,-9.8,2.2%,16.4µM*,-5.6%,-8.5
Cc1cc(C)n(CCc2nc3c4ccccc4nc(N4CCN(c5ccccc5F)CC4)n3n2)n1,/,/,-2.0%,/,-9.3%,/
C[C@@H]1[C@@H](Sc2ccccc2)CC(=O)O[C@@H]1c1ccc(-c2ccccc2)cc1,28.3%,-101.7*,-16.6%,101.0%,0.9%,-12.0
COc1cccc(C(=O)NNC(=O)CCN2CCN(c3ccccc3)CC2)c1,-2.4%,5.9,1.2%,1.6%,?,5.1
NC(=O)c1c(NC(=O)CN2CCN(S(=O)(=O)c3ccccc3)CC2)sc2c1CCC2,-1.8%,-51.1*,1.2%,12.9%,-9.7%,-1.2
Cc1ccc(C)c(N2CCN(C(=O)c3ccc(CS(=O)(=O)c4ccc(Br)cc4)o3)CC2)c1,/,/,-5.6%,/,1.1%,/
COc1ccc2c(c1)O[C@@H](c1cccc(C(F)(F)F)c1)[C@H](O)C2=O,20.6µM*,/,/,6.7%,/,/
Cn1ncc2c(Nc3ccc(Cl)c(Cl)c3)ncnc21,-1.6%,34.6,-7.5%,21.4%,-8.7%,8.8
